# According to ChEMBL document CHEMBL1157539, “Thousands of chemical starting points for antimalarial lead identification” (Nature, 2010):
# Columns and labels:
# Format in all cases: functional
# Plasmodium falciparum [1] = assay: GSK_TCMDC: Inhibition of Plasmodium falciparum 3D7 in whole red blood cells, using parasite LDH activity as an index of growth. Test compounds present at 2uM
# Plasmodium falciparum [2] = assay: GSK_TCMDC: Inhibition of Plasmodium falciparum Dd2 in whole red blood cells, using parasite LDH activity as an index of growth. Test compounds present at 2uM
# HepG2 = assay: GSK_TCMDC: Percent inhibition of human HepG2 cell line. Test compounds present at 10uM.
Structure (SMILES),Inhibition (Plasmodium falciparum [1]),Inhibition (Plasmodium falciparum [2]),Inhibition (HepG2)
O=S(=O)(c1ccccc1OC(F)(F)F)C1CC2CCC(C1)N2S(=O)(=O)c1cccc(C(F)(F)F)c1 (stereo not given),99%,99%,5%
Cl.NCCCOc1cnc(-c2ccccc2)c2nc(-c3nonc3N)n(CCc3ccccc3)c12,93%,86%,56%
COc1cccc(-c2cc(C(F)(F)F)n3ncc(C(=O)Nc4cc(C)ccc4O)c3n2)c1,98%,99%,0%
CS(=O)(=O)O.N#Cc1ccc(CNCCCCCCNCc2ccc(C#N)c3ccccc23)c2ccccc12,100%,96%,51%
CCNc1cc(C(=O)N[C@@H](Cc2ccccc2)[C@H](O)CNC2(C(C)C)CCC2)cc(N2CCCCS2(=O)=O)c1.Cl,99%,85%,0%
CN1CCc2cc(O)c(NS(=O)(=O)c3ccc(-c4ccc(Cl)cc4)cc3)cc2CC1.Cl,100%,3%,7%
Cc1ccccc1C1CCN(C2CCC(NC(=O)c3ccc(-c4cc(C(F)(F)F)nn4C)s3)CC2)CC1 (stereo not given),98%,68%,42%
O=C(NC1CCN(Cc2ccccc2)CC1)c1cccc(-c2nc3ccc(Cl)cc3[nH]2)c1,98%,0%,6%
O=C(O)C(F)(F)F.O=C1CCCN1CCCNCc1ccc(-c2ccc(-c3nc4cc(C(F)(F)F)ccc4[nH]3)s2)cc1,100%,96%,9%
O=c1cc(NCCCNC2CCCc3c2cc(Cl)c(Cl)c3Cl)[nH]c2ccccc12 (stereo not given),100%,64%,6%
